For 7 compounds, growth inhibition results are on record in PubChem BioAssay (NCI).

A short description of assay [1]: NCI Yeast Anticancer Drug Screen. Data for the rad50 strain (AID 155).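 Note: 0% = growth of vehicle-only cultures of the same strain.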 The conditions noted are these: S. cerevisiae rad50 strain growth inhibition, stronger effect = higher value. In a few lines:
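Yeast carrying a defined DNA repair defect were exposed to test compounds, and growth was compared with vehicle-treated controls to give percent inhibition.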

A short description of assay [2]: NCI Yeast Anticancer Drug Screen. Data for the mec2-1 strain (AID 157). The conditions noted are these: S. cerevisiae mec2-1 strain, stronger effect = higher value. In a few lines: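 Strain: mec2-1 (DNA repair/cell cycle alteration). Compound exposure, then growth measured; inhibition expressed relative to vehicle.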
Assay [3] can be described thus: NCI Yeast Anticancer Drug Screen. Data for the sgs1 mgt1 strain (AID 161).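 Note: 0% = growth of cultures given vehicle only.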 The conditions noted are these: S. cerevisiae sgs1 mgt1 strain, stronger effect = higher value. In a few lines:
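Inhibition of yeast growth, normalised to vehicle-treated controls, is reported for a strain bearing genetic alterations in DNA damage repair.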

A short description of assay [4]: NCI Yeast Anticancer Drug Screen. Data for the cln2 rad14 strain (AID 165).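 Note: 0% = growth equal to vehicle treated cultures.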 The conditions noted are these: S. cerevisiae cln2 rad14 strain, stronger effect = higher value. The essentials:
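Compounds are applied to the cln2 rad14 yeast strain, and growth is then compared with that of vehicle-treated cultures to give inhibition.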

Assay [5] is described as follows: NCI Yeast Anticancer Drug Screen. Data for the bub3 strain (AID 167). The conditions noted are these: S. cerevisiae bub3 mutant strain, stronger effect = higher value. The essentials:
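Compounds were applied to a genetically altered yeast strain carrying a cell-cycle control defect. Growth inhibition was scored against vehicle-treated controls.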

A short description of assay [6]: NCI Yeast Anticancer Drug Screen. Data for the mlh1 rad18 strain (AID 175). The conditions noted are these: S. cerevisiae mlh1 rad18 strain growth inhibition, stronger effect = higher value. In a few lines:
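Read-out is yeast growth inhibition, calculated against vehicle-only controls. The compound was applied to a strain engineered with DNA damage repair alterations.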

Where [7] appears, read: at 5.0 µM (retest, dose inferred, filed as 0.5).
Setting [8] is: at 50.0 µM (retest, dose inferred, filed as 5.0).

Values joined by “and” are separate entries in the source; they are usually repeats but may differ in a detail not shown here. Equal values may be shown once. Compounds without any hit were thinned out: in the full panel of roughly 79,000, 15% have a hit. The source holds several records for some structures; these can differ, active in one and inactive in another. Active and inactive are the calls of the source. Cut-off read from the data, not from the text of the source: active = growth inhibition above about 70%; inactive = the rest.

`CCCC(C)NCCOC(=O)C(c1ccccc1)C1CCCCC1` (stereo unspecified): the growth inhibition is -11% (inactive) in assay [1] (setting [7]); 49% (inactive) in assay [1] (setting [8]); 85.6% (active) in assay [1] (at 50.0 µM); 3% (inactive) in assay [2] (setting [7]); 36% (inactive) in assay [2] (setting [8]); 14.2% (inactive) in assay [2] (at 50.0 µM). The growth inhibition was -3% (inactive) in assay [3] (setting [7]); 60% (inactive) in assay [3] (setting [8]); 85.5% (active) in assay [3] (at 50.0 µM); -2% (inactive) in assay [4] (setting [7]); 36% (inactive) in assay [4] (setting [8]); 34.3% (inactive) in assay [4] (at 50.0 µM). The growth inhibition in assay [5] (setting [7]) is 0% (inactive); in assay [5] (setting [8]) it was 49% (inactive); in assay [5] (at 50.0 µM) it was 57.5% (inactive); in assay [6] (setting [7]), 1% (inactive); in assay [6] (setting [8]), 61% (inactive); in assay [6] (at 50.0 µM) it was 73.2% (active).

As to `C=CCOC(=O)c1ccc(C(=O)OCC=C)cc1`, the growth inhibition in assay [1] (setting [7]) was -5% (inactive); in assay [1] (setting [8]), -77% (inactive); in assay [1] (at 50.0 µM), 50.6% (inactive); in assay [2] (setting [7]) it was -11% (inactive); in assay [2] (setting [8]), -32% (inactive); in assay [2] (at 50.0 µM), 52.2% (inactive). Besides, the growth inhibition was -1% (inactive) in assay [3] (setting [7]); -13% (inactive) in assay [3] (setting [8]); 78.5% (active) in assay [3] (at 50.0 µM); 4% (inactive) in assay [4] (setting [7]); -26% (inactive) in assay [4] (setting [8]); 39.4% (inactive) in assay [4] (at 50.0 µM). Also, the growth inhibition in assay [5] (setting [7]) was 6% (inactive); in assay [5] (setting [8]), -53% (inactive); in assay [5] (at 50.0 µM), 44.8% (inactive); in assay [6] (setting [7]), 0% (inactive); in assay [6] (setting [8]), -41% (inactive); in assay [6] (at 50.0 µM), 64.3% (inactive).

Take `O=C(Nc1cccc2c(OC(=O)C(Cl)Cl)c(N=Nc3ccc(S(=O)(=O)Nc4nccs4)cc3)cc(N=Nc3ccc(S(=O)(=O)Nc4nccs4)cc3)c12)C(Cl)Cl` (tested in a mixture with another compound): the growth inhibition in assay [1] (setting [7]) was 93% (active) and 21% (inactive); in assay [1] (setting [8]), 6% (inactive) and 87% (active); in assay [1] (at 50.0 µM) it was 71.8% (active) and 25.1% (inactive); in assay [2] (setting [7]) it was 95% (active) and 10% (inactive); in assay [2] (setting [8]), 39% (inactive) and 90% (active); in assay [2] (at 50.0 µM), 62% (inactive) and 38.1% (inactive). Besides, the growth inhibition is 94% (active) and 19% (inactive) in assay [3] (setting [7]); 29% (inactive) and 88% (active) in assay [3] (setting [8]); 67.2% (inactive) and 18.3% (inactive) in assay [3] (at 50.0 µM); 93% (active) and 29% (inactive) in assay [4] (setting [7]); 34% (inactive) and 88% (active) in assay [4] (setting [8]); 56.5% (inactive) and 31.9% (inactive) in assay [4] (at 50.0 µM). The growth inhibition in assay [5] (setting [7]) is 90% (active) and 22% (inactive); in assay [5] (setting [8]), 41% (inactive) and 88% (active); in assay [5] (at 50.0 µM), 50.2% (inactive) and 47.1% (inactive); in assay [6] (setting [7]), 85% (active) and 35% (inactive); in assay [6] (setting [8]), -14% (inactive) and 83% (active); in assay [6] (at 50.0 µM) it was 81.3% (active) and 39.8% (inactive).

As for `O=c1c(Cl)c(Cl)cnn1-c1ccccc1`, the growth inhibition in assay [1] (setting [7]) was 33% (inactive); in assay [1] (setting [8]) it was 58% (inactive); in assay [1] (at 50.0 µM) it was 30.9% (inactive) and 6.8% (inactive); in assay [2] (setting [7]), 1% (inactive); in assay [2] (setting [8]), 22% (inactive); in assay [2] (at 50.0 µM), 45% (inactive) and -8.9% (inactive). Also, the growth inhibition in assay [3] (setting [7]) is -6% (inactive); in assay [3] (setting [8]), 14% (inactive); in assay [3] (at 50.0 µM), 35.7% (inactive) and -2.25% (inactive); in assay [4] (setting [7]) it was 17% (inactive); in assay [4] (setting [8]), 19% (inactive); in assay [4] (at 50.0 µM) it was 28.1% (inactive) and 13.8% (inactive). Also, the growth inhibition was 10% (inactive) in assay [5] (setting [7]); 21% (inactive) in assay [5] (setting [8]); 23.9% (inactive) and -9.2% (inactive) in assay [5] (at 50.0 µM); 8% (inactive) in assay [6] (setting [7]); 26% (inactive) in assay [6] (setting [8]); 72.6% (active) and -13.8% (inactive) in assay [6] (at 50.0 µM).

For the compound `Cc1cc2c(c(Br)c1O)Oc1c(cc(C)c(O)c1Br)C21OC(=O)c2ccccc21`, the growth inhibition was 52% (inactive) in assay [1] (setting [7]); 98% (active) in assay [1] (setting [8]); 90.7% (active) in assay [1] (at 50.0 µM); 42% (inactive) in assay [2] (setting [7]); 99% (active) in assay [2] (setting [8]); 93% (active) in assay [2] (at 50.0 µM). Also, the growth inhibition in assay [3] (setting [7]) was 55% (inactive); in assay [3] (setting [8]) it was 99% (active); in assay [3] (at 50.0 µM), 92.6% (active); in assay [4] (setting [7]) it was 36% (inactive); in assay [4] (setting [8]), 98% (active); in assay [4] (at 50.0 µM) it was 92.5% (active). The growth inhibition was 52% (inactive) in assay [5] (setting [7]); 99% (active) in assay [5] (setting [8]); 91% (active) in assay [5] (at 50.0 µM); 77% (active) in assay [6] (setting [7]); 98% (active) in assay [6] (setting [8]); 90% (active) in assay [6] (at 50.0 µM).

Turning to `O=C(NN1CCOC1=O)OCCCl`, the growth inhibition in assay [1] (setting [7]) is -2% (inactive); in assay [1] (setting [8]) it was 2% (inactive); in assay [1] (at 50.0 µM), 24.7% (inactive); in assay [2] (setting [7]) it was -1% (inactive); in assay [2] (setting [8]), -6% (inactive); in assay [2] (at 50.0 µM), 18.7% (inactive). In addition, the growth inhibition in assay [3] (setting [7]) is -8% (inactive); in assay [3] (setting [8]), -7% (inactive); in assay [3] (at 50.0 µM), 34.6% (inactive); in assay [4] (setting [7]) it was 9% (inactive); in assay [4] (setting [8]) it was 0% (inactive); in assay [4] (at 50.0 µM), 24.6% (inactive). In addition, the growth inhibition in assay [5] (setting [7]) was 6% (inactive); in assay [5] (setting [8]), 2% (inactive); in assay [5] (at 50.0 µM) it was -16.1% (inactive); in assay [6] (setting [7]) it was -1% (inactive); in assay [6] (setting [8]), 1% (inactive); in assay [6] (at 50.0 µM) it was 73.5% (active).

With `CC12CCC3c4ccc(O)cc4CCC3C1CCC2S` (stereo unspecified), the growth inhibition is -4% (inactive) in assay [1] (setting [7]); 96% (active) in assay [1] (setting [8]); -7.35% (inactive) and 96.5% (active) in assay [1] (at 50.0 µM); -31% (inactive) in assay [2] (setting [7]); 97% (active) in assay [2] (setting [8]); -1.65% (inactive) and 49.3% (inactive) in assay [2] (at 50.0 µM). Moreover, the growth inhibition is -19% (inactive) in assay [3] (setting [7]); 97% (active) in assay [3] (setting [8]); -2.95% (inactive) and 52.2% (inactive) in assay [3] (at 50.0 µM); -3% (inactive) in assay [4] (setting [7]); 96% (active) in assay [4] (setting [8]); -5.3% (inactive) and 94.8% (active) in assay [4] (at 50.0 µM). Moreover, the growth inhibition is -9% (inactive) in assay [5] (setting [7]); 97% (active) in assay [5] (setting [8]); 0.75% (inactive) and 98.1% (active) in assay [5] (at 50.0 µM); -26% (inactive) in assay [6] (setting [7]); 95% (active) in assay [6] (setting [8]); -2.3% (inactive) and 96.3% (active) in assay [6] (at 50.0 µM).
